IMPase cell inh: qHTS Assay for Identifying the Cell-Membrane Permeable IMPase Inhibitors; Inositol monophosphatase 1 (Rattus norvegicus), P97697; CHO-M1 cells, IP1 accumulation, HTRF TR-FRET ratio; inhibition (IP1 accumulation), % at 46.1 µM; 120,000 tested, under 10 active; AID 901, 2007; active = well fitted curve in the direction sought with a large enough effect in the signal ratio, not every such curve was filed as active; inconclusive = small, poorly fitted or top-dose-only effect, or a change in a side signal; inactive = no such curve, though single readings can be large or run the other way; the % refers to the signal ratio;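 note: cells stimulated with carbachol in lithium chloride buffer; plate controls were DMSO basal wells for no effect and reference inhibitor wells for full effect; higher means more IMPase inhibition seen as more IP1 and lower FRET ratio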
Target sequence (P97697 whole entry, looked up): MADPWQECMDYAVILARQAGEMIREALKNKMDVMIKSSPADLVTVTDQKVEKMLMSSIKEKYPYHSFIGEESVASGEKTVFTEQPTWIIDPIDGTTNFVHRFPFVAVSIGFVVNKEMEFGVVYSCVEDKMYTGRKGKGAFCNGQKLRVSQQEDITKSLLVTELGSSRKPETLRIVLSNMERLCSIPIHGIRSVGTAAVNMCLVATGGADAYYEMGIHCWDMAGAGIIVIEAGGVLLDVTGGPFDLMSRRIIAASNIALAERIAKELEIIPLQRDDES
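Carbachol-driven Gq signalling in CHO-M1 cells (2000/well) generates IP1. Compounds that block IMPase raise IP1 and so reduce the FRET signal from Eu-anti-IP1 and d2-IP1 after a 10 min room-temperature lysis.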
NPSR antagonist: qHTS Assay for Antagonists of the Neuropeptide S Receptor: cAMP Signal Transduction; Q6W5P4; CHO-NPSR cells, cAMP TR-FRET, antagonist mode; Potency, µM (highest dose often 38.3 µM), without a hit: top-dose activity change, negative = inhibition, most hits filed as inhibitors; 220,000 compounds, 1% hits; note: potency is the fitted concentration of half-maximal effect; % is set by controls: 0 for no effect and ±100 for the full control effect; nearly all actives have a fitted effect of over 50% in size
Target sequence (Q6W5P4 whole entry, looked up): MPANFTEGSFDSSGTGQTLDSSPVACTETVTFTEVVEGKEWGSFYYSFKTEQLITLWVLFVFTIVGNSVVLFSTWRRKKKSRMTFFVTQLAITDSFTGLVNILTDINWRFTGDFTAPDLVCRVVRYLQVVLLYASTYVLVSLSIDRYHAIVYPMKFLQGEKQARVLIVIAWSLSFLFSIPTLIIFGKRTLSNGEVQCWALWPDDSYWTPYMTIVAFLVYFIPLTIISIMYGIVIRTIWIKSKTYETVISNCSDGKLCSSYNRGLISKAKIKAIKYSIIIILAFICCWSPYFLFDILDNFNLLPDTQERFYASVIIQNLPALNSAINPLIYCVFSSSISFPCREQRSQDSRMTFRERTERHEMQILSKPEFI
ALOX12 inhib: qHTS Assay for Inhibitors of 12-hLO (12-human lipoxygenase); Polyunsaturated fatty acid lipoxygenase ALOX12 (Homo sapiens), P18054; purified 12-hLO, xylenol orange hydroperoxide absorbance; Potency, µM (doses to about 57.1 µM), without a hit: at the highest dose activity change, negative = inhibition, hits mostly inhibitors; 150,000 compounds, 0.12% hits; AID 1452, 2008; note: potency is the fitted concentration of half-maximal effect; % is set by controls: 0 for no effect and ±100 for the full control effect; nearly all actives have a fitted effect of over 55% in size
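Lipoxygenase turnover measured by absorbance at 573 and 405 nm after Fe-XO development. Human 12hLO 150 nM, arachidonate 40 uM, pH 7.0 Hepes buffer with detergent; 15 min compound preincubation, 30 min reaction.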
HttQ103 aggreg: qHTS Multiplex Assay to Identify Dual Action Probes in a Cell Model of Huntington: Aggregate Formation (GFP) | AID 1688, 2009 | PC12 HttQ103-GFP aggregates, Acumen cytometry, 40 h | 220,000 compounds, 1.1% hits | Potency, µM (doses to about 46.1 µM), for the others: at the top dose activity change, negative = inhibition, usual class: inhibitors; note: potency is the fitted concentration of half-maximal effect; % is set by controls: 0 for no effect and ±100 for the full control effect; nearly all actives have a fitted effect of over 60% in size
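Quantitative HTS on tebufenozide-induced (100 nM) PC12 cells stably expressing polyQ103 Huntingtin exon 1–GFP. Reduction of bright GFP aggregates, detected by laser scanning cytometry after lysis, identified actives across the titration.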
PNC inhibitor: High Content Assay for Compounds that inhibit the Assembly of the Perinucleolar Compartment; PC3M PTB-GFP, PNC prevalence imaging, 16 h; active compounds read low; activity change (PNC), negative = inhibition, % at 10 µM; 140,000 compounds, 3.1% hits; AID 2417, 2010;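 active = readout at or below -70, meaning at least 70% loss of cells showing the perinucleolar compartment, a nuclear body marking cancer cells; inconclusive = readout between -30 and a set limit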;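 note: plate controls were DMSO wells for no effect and camptothecin positive control wells for full effect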
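PC3M cells stably expressing PTB-GFP, 750–1000 cells/well, treated 16 h at 37 °C with compound (23 nl of library stock), in duplicate. After paraformaldehyde fixation and Hoechst stain, imaged at 20x; PNC prevalence scored by image analysis.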
HTT ATP protect: qHTS Multiplex Assay to Identify Dual Action Probes in a Cell Model of Huntington: Cytoprotection (ATP); PC12 HTT-Q103 induced, cytoprotection, ATP luminescence, 40 h; Potency, µM (doses to about 56.4 µM), for inactives: cytoprotection (ATP increase), most hits filed as activators; 230,000 compounds, 0.14% hits; AID 1471, 2008; note: potency is the fitted concentration of half-maximal effect; % of control where 0% means no effect; nearly all actives have a fitted effect of over 45% in size
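PC12 cells stably carrying ecdysone-inducible Htt exon 1 (Q103)–GFP were induced with 100 nM tebufenozide (final) alongside library compounds in a dose series. Cytoprotection was scored as retained ATP by ATPlite luminescence.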
Numbers without * were called inactive; ? = inconclusive; nt = no result given; [ ] = remark or other dose. Most compounds without a hit are left out; they make up all but 3.3% or so of the library. Unless noted, calls come from the whole dose curve; as a rule, active = well fitted curve in the direction sought with a large enough effect; inconclusive = small, poorly fitted or top-dose-only effect, or another doubt; inactive = no such curve, though single readings can be large; an effect the other way counts as inactive or inconclusive.

SMILES	IMPase cell inh	NPSR antagonist	ALOX12 inhib	HttQ103 aggreg	PNC inhibitor	HTT ATP protect
COc1ccc(CC(=O)NC2=NCCS2)cc1	-6	-5%[46.1 µM]	-4%	-10%	9	?
CCOc1cccc2sc(N(CCCN(C)C)C(=O)c3ccc(S(=O)(=O)N(C)c4ccccc4)cc3)nc12	nt	10µM*	nt	?	nt	-11%
COc1cccc(/C=N/NC(=O)C(C)n2nc(C)c([N+](=O)[O-])c2C)c1O (stereo not drawn)	nt	13%	-15%	16µM*	47	-62%[10 µM]
C[C@@H]1NC(=O)c2cc([N+](=O)[O-])cc(I)c2NCC[C@@H](C(N)=O)NC(=O)[C@H](CC(N)=O)NC1=O	nt	11%	-10%	-13%	-103*	nt
Cc1noc(C)c1-c1ccc2ncnc(NCc3cccnc3)c2c1	nt	nt	nt	nt	nt	-60%
CCCCC(c1nnnn1CCOC)N1CCN(CC)CC1 (stereo not drawn)	-10	0%[46.1 µM]	2%	-12%	-100*	7%[10 µM]
O=C(c1ccccc1Sc1ccc([N+](=O)[O-])cc1Cl)N1CCOCC1	nt	-12%	nt	16%	nt	nt
CCC(Sc1nnnn1C)C(=O)Nc1ccc(C(C)=O)cc1 (stereo not drawn)	5	-2%[46.1 µM]	0%	1%	-87*	15%
CC(=O)c1cccc(NC(=O)C(Cc2ccccc2)NS(=O)(=O)c2ccc(Br)s2)c1 (stereo not drawn)	5	nt	nt	nt	nt	nt
O=c1cc(/C=C/c2ccccc2)oc2ccccc12	7	5µM*	-2%	19%	27	-1%[10 µM]
NC(=O)c1ccsc1NC(=O)C1CCCN1S(=O)(=O)c1ccc(Cl)cc1 (stereo not drawn)	0	-21%[46.1 µM]	-24%	14%	67	-22%[0.074 µM]
CCN(CC)CCCOC(=O)C1(c2ccccc2)CCCC1	26	-6%[46.1 µM]	9%	21%	-15	6%
CC(C)(C)c1ccc(Oc2ccc(NC(=O)C3CC=CCC3C(=O)O)cc2)cc1 (stereo not drawn)	nt	-25%	nt	?	nt	-23%
COC(=O)c1c(C)cc(OC)cc1O	nt	nt	-3%	nt	nt	nt
COC(=O)[C@H]1[C@@H]2C[C@H]3c4[nH]c5ccccc5c4CCN3C[C@@H]2CC[C@@H]1O	2	nt	3%	nt	nt	-16%
Cc1nc2c(=O)[nH]c(=S)n(C)c2nc1C	nt	7%	-7%	3%	-114*	nt
NC(C(=O)O)c1cc(O)cc(O)c1 (stereo not drawn)	nt	nt	nt	nt	nt	-34%
CCc1cc2c(=O)c(-c3nc4ccccc4n3C)c(C(C)C)oc2c(CN2CCN(C)CC2)c1O	3	-2%	0%	?	-104*	-11%
O=C(c1ccc(S(=O)(=O)Nc2ccc(F)cc2)cc1)N1CCN(c2ccccn2)CC1	nt	-8%	nt	14µM*	nt	-39%
Nc1cccc2nc3ccccc3cc12	-4	-13%[46.1 µM]	-3%	-12%[9.22 µM]	-113*	-64%
CN(C(=O)Cn1cc(S(=O)(=O)N2CCN(c3ccccc3F)CC2)c2ccccc2c1=O)c1ccc(Cl)cc1	7	nt	nt	nt	nt	nt
CCOC(=O)C(NC(=O)c1ccccc1)(N1CCCC1=O)C(F)(F)F (stereo not drawn)	2	-3%[46.1 µM]	-1%	0%	-85*	-13%
O=C(NC(Cc1c[nH]c2ccccc12)C(=O)O)c1cccs1 (stereo not drawn)	nt	4%	nt	-12%	nt	-35%
COc1cc(OC)cc(C(=O)Nc2nnc(NC(=S)Nc3ccccc3)s2)c1	nt	?	-4%	26%	-100*	29%[10 µM]
Cc1ccc(CCNC(=O)C23C[C@H]4C[C@@H](C2)CC(n2nnc(C)n2)(C4)C3)cc1	nt	-11%	nt	-8%	nt	-38%
SMILES	IMPase cell inh	NPSR antagonist	ALOX12 inhib	HttQ103 aggreg	PNC inhibitor	HTT ATP protect
Cc1nc2ccc(S(=O)(=O)NCC(=O)N3CCc4ccccc4C3)cc2s1	-6	-4%[46.1 µM]	1%	5%	-97*	18%[10 µM]
O=C(/C(N=Nc1cccc([N+](=O)[O-])c1)=C(/O)c1ccc(Br)cc1)C(F)(F)F	nt	6.3µM*	nt	?	nt	-48%[10 µM]
COc1ccc(-c2nc3c(c4c2C[C@H](c2ccccc2)OC4)CN(C(=O)NCCc2c[nH]c4ccccc24)CC3)c(C)c1	nt	nt	0%[11.4 µM]	nt	nt	-7%[10 µM]
CCc1nnc(NC(=O)CCN(c2cc(C)cc(C)c2)S(=O)(=O)c2ccc(Cl)cc2)s1	0	4%[46.1 µM]	-1%	-2%	-94*	-6%[10 µM]
COc1ccc(NC(=O)NC2CCN(C(C)C)CC2)c(OC)c1	-7	-6%[46.1 µM]	1%	3%[1.84 µM]	-80*	8%
Nc1ccccc1-c1nc2ccccc2[nH]1	-9	?	2%	-4%	-83*	-17%[0.074 µM]
CCCCC[C@H](O)/C=C/[C@H]1OC(O)C[C@H](O)[C@@H]1C/C=C\CC(=O)O (stereo partly drawn)	nt	nt	0%	nt	nt	-13%
Cc1cc(C2N=C(N)Nc3nc4ccccc4n32)c(C)n1-c1ccccc1Cl (stereo not drawn)	14	-8%[46.1 µM]	-7%	?	-99*	11%
CC(O)Cn1c(=O)c2c(nc(Br)n2Cc2ccccc2)n(C)c1=O (stereo not drawn)	0	7%	0%	1%	-119*	-28%[10 µM]
Cc1ccccc1-c1nnc(SCC(=O)N2CCCCC2)o1	3	nt	nt	nt	nt	nt
Cn1c(N)c(C(=O)COC(=O)c2ccnc3ccccc23)c(=O)n(C)c1=O	nt	-56%	-9%	-3%	-85*	3%
O=C(NCCSc1c(-c2ccccc2)[nH]c2ccccc12)c1cc2ccccc2oc1=O	nt	-23%	0%	1%	-86*	nt
CN(C)S(=O)(=O)N1CCN(C(=O)N(c2ccccc2)c2ccccc2)CC1	6	-10%[46.1 µM]	1%	8%	?	9%
CC1=CC(c2ccccc2)n2nc(N3C(=O)CCC3=O)nc2N1 (stereo not drawn)	?	-2%[46.1 µM]	1%	-2%	-94*	10%[1.9 µM]
O=C(CSCC(=O)N1CCN(c2ccccc2)CC1)Nc1nc(-c2ccc(Cl)s2)cs1	11	-23%[46.1 µM]	-9%	-7%	-108*	18%[10 µM]
COC(=O)N1C(/C=C/c2ccc3c(c2)OCO3)=Cc2ccccc2C1CC(C)=O (stereo not drawn)	nt	nt	-9%[11.4 µM]	nt	nt	-4%[10 µM]
O=C(Cc1ccccc1)NC(NC(=S)Nc1cc(Cl)ccc1Cl)C(Cl)(Cl)Cl (stereo not drawn)	1	-7%[46.1 µM]	-6%	9%	-1	-17%
O=S(c1cc(Cl)cc(Cl)c1O)c1cc(Cl)cc(Cl)c1O	nt	nt	nt	-16%	nt	-67%
CC1=CN2C(=N)/C(=C/c3ccc([N+](=O)[O-])o3)C(=O)N=C2S1	7	13µM*	1%	?	?	-42%[10 µM]
O=CNc1ncn[nH]1	nt	nt	0%[11.4 µM]	nt	nt	-4%[10 µM]
CC[n+]1ccc(/C=C2\Sc3ccccc3N2CCCS(=O)(=O)[O-])c2ccccc21	nt	-6%	nt	nt	nt	nt

Source: PubChem BioAssay (National Center for Advancing Translational Sciences (NCATS))
